Active and inactive are the calls of the source. Rule for the calls: active = hit-call score of the fitted dose curve at least 0.9, where 1 is the maximum; inactive = score below 0.9.
What was measured:
[1] = APR_HepG2_P-H2AX_72hr: Apredica 72-hour HepG2 Assay for H2AX Phosphorylation (AID 2282916); conditions: imaging, actives raise or lower the signal;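 note: phospho-histone H2A.x immunostain intensity per cell marking DNA damage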
Summary of the method: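 HepG2; cpd 0.39–200 uM ×10 conc, duplicates; 0.5% DMSO; 72 hr. Fix 3.7% formaldehyde 30 min RT, 0.5% Triton X-100 10 min. Anti-phospho-H2A.x 1:200 + Hoechst 2 ug/mL, 60 min RT; ArrayScan imaging.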

[2] = APR_HepG2_MitoMembPot_72hr: Apredica 72-hour HepG2 Assay for Mitochondrial Membrane Potential (AID 2282917); conditions: imaging, actives raise or lower the signal
Summary of the method: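 Membrane potential read by MitoTracker Red CMXRos (250 nM, 30 min, pre-fixation) fluorescence imaging of HepG2 after 72 hr exposure. Ten concentrations, 0.39–200 uM, duplicate wells, 0.5% DMSO; fitted in both directions against DMSO baseline.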

[3] = APR_HepG2_MitoticArrest_72hr: Apredica 72-hour HepG2 Assay for Mitotic Arrest (AID 2282918); conditions: high-content imaging, actives raise or lower the signal
Summary of the method: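 Read-out is phospho-histone H3 immunofluorescence with Hoechst nuclear segmentation, imaged at 20x. Human HepG2 liver cells received ten concentrations (0.39–200 uM, final DMSO 0.5% v/v) for 72 hr before fixation. Gain or loss of signal was fitted relative to DMSO.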

[4] = APR_HepG2_StressKinase_72hr: Apredica 72-hour HepG2 Assay for Stress Kinase (AID 2282921); conditions: HepG2 stress kinase (phospho-c-Jun) imaging, actives raise or lower the signal
Summary of the method: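 Dose 0.39–200 uM (10 pts, duplicate), 0.5% DMSO; 72 h; fix 3.7% formaldehyde 30 min RT; Triton permeabilize; anti-phospho-c-Jun/Cy3 + Hoechst 60 min RT; image 20x; fit gain/loss vs DMSO.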

[5] = APR_HepG2_StressKinase_24hr: Apredica 24-hour HepG2 Assay for Stress Kinase (AID 2282922); conditions: HepG2 stress kinase (phospho-c-Jun) imaging, actives raise or lower the signal
Summary of the method: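 HepG2, 24 hr dosing, 0.39–200 uM in duplicate, 0.5% DMSO; formaldehyde fix (3.7%), 0.5% Triton X-100; anti-phospho-c-Jun + Cy3 secondary, Hoechst counterstain; ArrayScan imaging; bidirectional curve fit vs DMSO baseline.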

[6] = APR_HepG2_MitoMass_72hr: Apredica 72-hour HepG2 Assay for Mitochondrial Mass (AID 2282924); conditions: high-content imaging, actives raise or lower the signal;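 note: MitoTracker Red CMXRos stain intensity per cell imaged as mitochondrial mass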
Summary of the method: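 HepG2, 72 hr cmpd, 10 conc 0.39–200 uM in dup, DMSO 0.5% v/v. MitoTracker Red CMXRos 250 nM 30 min pre-fix; formaldehyde 3.7% fix 30 min RT. HCS imaging, gain/loss fit vs DMSO.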

[7] = APR_HepG2_NuclearSize_72hr: Apredica 72-hour HepG2 Assay for Nuclear Size (AID 2282925); conditions: high-content imaging, actives raise or lower the signal
Summary of the method: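 HepG2; cpd 0.39–200 uM, 10 conc, duplicate; 72 h; DMSO 0.5% v/v; fix 3.7% formaldehyde 30 min RT; Triton permeabilization; Hoechst 2 ug/mL; HCS imaging 20x; nuclear diameter; gain/loss fit vs DMSO.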

[8] = APR_HepG2_P-H2AX_24hr: Apredica 24-hour HepG2 Assay for H2AX Phosphorylation (AID 2282920); conditions: high-content imaging, actives raise or lower the signal
Summary of the method: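 HepG2, 24 hr, cpd 0.39–200 uM (10 conc, duplicate), DMSO 0.5% v/v final. Fix 3.7% formaldehyde, Triton X-100 permeabilize, anti-phospho-H2A.x 1:200 + Hoechst 2 ug/mL. Imaged, bidirectional fit vs DMSO.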

[9] = APR_HepG2_p53Act_72hr: Apredica 72-hour HepG2 Assay for p53 Activation (AID 2282923); conditions: high-content imaging, actives raise or lower the signal;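 note: average cellular p53 protein immunofluorescence intensity in HepG2 cells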
Summary of the method: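 10-pt conc. 0.39–200 uM, duplicate, 0.5% DMSO; 72 hr exposure; 3.7% formaldehyde fix, 0.5% Triton perm; sheep anti-p53/Cy5 + Hoechst; ArrayScan 20x, 6 images/well; gain/loss fit vs DMSO.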

[10] = APR_HepG2_MicrotubuleCSK_72hr: Apredica 72-hour HepG2 Assay for Microtubule CSK Stabilty (AID 2282919); conditions: HepG2 microtubule cytoskeleton, high-content imaging, actives raise or lower the signal
Summary of the method: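 Read-out is tubulin fluorescence intensity from high-content imaging of HepG2 cells, with nuclei identified by Hoechst 33342. Treatment lasts 72 h at 0.39–200 uM, and curves are fitted bidirectionally against the DMSO negative control.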

Measured: AC50

Cc1ccccc1CO[C@@H]1C[C@@]2(C(C)C)CC[C@]1(C)O2
inactive: [1] | [2] | [3] | [4] | [5] | [6] | [7]

C[C@]12CCC(=O)C=C1CC[C@@H]1[C@@H]2CC[C@@]2(C)[C@H]1CC[C@]2(C)O
inactive: [1] | [2] | [3] | [8] | [4] | [5] | [9] | [6] | [7]

CCOC(=O)C(O)(c1ccc(Cl)cc1)c1ccc(Cl)cc1
inactive: [2] | [4] | [5] | [6]
active: [1] 48.1 µM | [3] 48.5 µM | [9] 49.4 µM | [7] 105 µM

C[C@]12CCC(=O)C=C1CC[C@@H]1[C@@H]2CC[C@]2(C)C(=O)CC[C@@H]12
inactive: [1] | [3] | [10] | [8] | [4] | [9] | [6] | [7]

O=C(NC(=O)c1cc(F)c(F)cc1Cl)Nc1cc(F)ccc1N1CCC(C(=O)O)CC1
inactive: [1] | [2] | [3] | [4] | [9] | [6] | [7]

O=C(NC(=O)c1c(F)cccc1F)Nc1cc(Cl)c(OC(F)(F)C(F)F)c(Cl)c1
inactive: [1] | [2] | [10] | [8] | [4] | [5] | [6] | [7]
active: [3] 16.9 µM | [9] 6.27 µM

CCNc1nc(NC(C)C)nc(SC)n1
inactive: [1] | [3] | [10] | [4] | [5] | [6] | [7]

O=C(O)C(F)(F)C(F)(F)C(F)(F)C(F)(F)C(F)(F)C(F)(F)C(F)(F)C(F)(F)F
active: [3] 111 µM | [9] 106 µM
inactive: [1] | [2] | [8] | [4] | [6] | [7]

CCCCCCOC(=O)c1ccccc1C(=O)OCCCCCC
inactive: [1] | [2] | [3] | [4] | [9] | [6] | [7]

O=C(N[C@H]1CN2CCC1CC2)c1cc2ccoc2cn1
inactive: [1] | [2] | [3] | [10] | [4] | [5] | [9] | [6] | [7]

ClC1=C(Cl)[C@]2(Cl)[C@@H]3[C@@H](Cl)[C@H]4O[C@H]4[C@@H]3C1(Cl)C2(Cl)Cl
inactive: [2] | [4] | [6] | [7]
active: [1] 48.2 µM | [3] 51.6 µM | [8] 62.3 µM | [9] 54.5 µM

Cc1cc(-c2ccc(N)c(C)c2)ccc1N
inactive: [1] | [3] | [10] | [8] | [4] | [5] | [9] | [6] | [7]

Cc1ccccc1[N+](=O)[O-]
inactive: [1] | [2] | [3] | [4] | [9] | [6] | [7]

CC#Cc1cc(C)nc(Nc2ccccc2)n1
inactive: [1] | [2] | [3] | [8] | [4] | [6] | [7]
active: [9] 103 µM

O=NN(c1ccccc1)c1ccccc1
inactive: [1] | [3] | [10] | [4] | [9] | [6] | [7]

CCC(=O)O[C@H]1CC[C@H]2[C@@H]3CCC4=CC(=O)CC[C@]4(C)[C@H]3CC[C@]12C
inactive: [4]
active: [1] 86.5 µM | [2] 114 µM | [3] 65 µM | [9] 89.9 µM | [6] 92.1 µM | [7] 50.8 µM

CC(c1ccc(O)cc1)(c1ccc(O)cc1)c1ccc(O)cc1
inactive: [2] | [4] | [5]
active: [1] 95.4 µM | [3] 105 µM | [9] 110 µM | [6] 170 µM | [7] 105 µM

NS(=O)(=O)C(F)(F)C(F)(F)C(F)(F)C(F)(F)C(F)(F)C(F)(F)C(F)(F)C(F)(F)F
inactive: [10] | [4] | [6] | [7]
active: [1] 99.3 µM | [2] 102 µM | [3] 77.9 µM | [9] 61.7 µM

C=CC(N)=O
inactive: [1] | [3] | [10] | [8] | [4] | [9] | [6] | [7]

C1CC2OC2CC1C1CO1 (stereo not drawn)
inactive: [1] | [2] | [3] | [10] | [8] | [4] | [9] | [6] | [7]

O=S(=O)(O)C(F)(F)C(F)(F)C(F)(F)C(F)(F)C(F)(F)C(F)(F)F
inactive: [1] | [3] | [10] | [4] | [5] | [9] | [6] | [7]

CCOCCOC(C)=O
inactive: [1] | [3] | [10] | [8] | [4] | [5] | [9] | [6] | [7]

CC1=C2C[C@H]3[C@@H](CC=C4C[C@@H](O)CC[C@@]43C)[C@@H]2CC[C@]12O[C@@H]1C[C@H](C)CN[C@H]1[C@H]2C
inactive: [2] | [4] | [9] | [7]
active: [1] 50 µM | [3] 16.5 µM | [6] 41.2 µM

— PubChem BioAssay (EPA / NIEHS)
